The supplement of paper PMC6555819

The sequences below were run on VDR:RXRa (NR concentration 270 nM, RXRa partner concentration 90 nM) (assay: PBM binding z-score (relative to random genomic background probes); higher = stronger binding; sequences stand for … in GC…GCGATTGACAGCGTAGAATGAAGG).
Procedure: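 Protein-binding microarray (Agilent 4x180K custom design, double-stranded 60-nt probes: 5' GC cap, 34-nt variable region, 24-nt constant primer region; full probe sequence given). Purified or IVT nuclear receptor:RXRα heterodimers (3:1 NR:RXRα, mostly 270:90 nM) or homodimers were incubated for 1 h in PBS with 2% milk and no ligand, then detected with Alexa488 antibodies. Fluorescence from o1-orientation probes (~5 replicates averaged) was converted to z-scores against 500 random hg19 background probes. Variable regions are seed direct-repeat (DR0–DR5) sites, all their single-nucleotide variants and half-site ablations.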

| Sequence | PBM binding z-score |
| --- | --- |
| TCATATGGGTAAAAGGTGAAAGTCGGTGTGGTAA | 1.34 |
| TCGAGTCGGTTAGTCGGGGCATTCAGCCAACATA | 0.217 |
| GCTAGTTGGTCAGTAAAAGGGCACACACCGGTCG | 0.0154 |
| CGAACTAGGTCATTGACTGGACAGTGAATAGTAA | 1.68 |
| CAGCCTAGGTCAGGGCCAGTATTGGAGGAACGTT | -0.0862 |
| ATCTCTAGGTAAAAGTTTAGTGAATCCCGAGGAT | 0.124 |
| AATACAGGGTCACTAGGACAGAGTAGGTACGAAT | 3.97 |
| TTACCAAGGTGAGCTGAGGTCGTTGACCCAACTC | 3.96 |
| TGAATGAGATTATAAGATCAGGGAACGTTGCAAA | -0.491 |
| CATACAGGGTCAGCTAGGCCACAGTAGGGACGGC | 4.79 |
| GCAGACAGGTGAAACGCAGGTAACTCAAGGTGGC | -0.431 |
| CGTCAAAGTGCAAGGTAACGTAACAGAAAGCAGC | -0.0204 |
| GATACAGGGTCAAGGGCAGAGTACGCGTATTGAT | 4.62 |
| CGTCCAAGTTCAATGCTAGGTCAGTGAAAGCATT | 4.26 |
| ATATGTAGGCTATCGGGTCATTCAGTTTGCGCAT | 4.58 |
| CCTTACGGGTCAAGGTTATAGCACGGGTGGTACG | 3.41 |
| CCTAGTTGGTCAGGGTCACACACGCTATAGGTAC | 4.17 |
| CCTACTTGGCCACGAAAGGTCATTGATTCAGTGA | 4.14 |
| TGGATGAGGTTAAAGATCAGGGAACGTGGCGTCG | 2.32 |
| CCGAGCAGGCCAATCTGGGTCACTCAAGGCTTGA | 0.157 |

| Sequence | PBM binding z-score |
| --- | --- |
| GCATATACGTAATACAAGGTGAAAGTCCGATTGT | 0.232 |
| CGTCAAAGTTCAAAGTAACGTAACAGAAAGCAGC | 4.09 |
| CCTAGCAGGCCAATGTGGGTCACTCAAGGCTTGA | 1.02 |
| TCACATAGGTAAAAGGTGAAAGTCGGTGTGGTAA | 1.8 |
| TCATATAGGTAGTACAGGTGAAAGTCGGCATCTA | 0.794 |
| CCTACTGAGCCATTCAGAGGTCATTGATCATATG | 3.96 |
| CCTAGTCGGTCAAGGTCACACACGCTATAGGTAC | 4.29 |
| ATCTCTAGCTAACCAAGTTCAGTGAATGCCGAAC | 1.42 |
| AGAATGAGGTTATTAAGATCAGGTAATTGCGGTC | 2.82 |
| CCGACTGGGGCAGCAAGGTTACCATACCATCCGG | 1.25 |
| CCGAGTAGGTCATGGGGCATTCAGGCAACGGTGA | 2.27 |
| AATACAGGGTCATCGTAGGCAAGAGTACGCACAG | 5.23 |
| CGAACGACGGCATGAGTTGATAGCAAATGCCGAT | -0.72 |
| TAGCCTAGGTCAGATCGCGCCAGTATACGCTATA | 0.314 |
| ATCTCTAGGTAAGACCCAGTTCAGTGAAGAACGC | 1.04 |
| TAGCCTAGGTCATCGGGCCAGTATAGTACGCATC | 2.24 |
| GCGACTGGGGCAATGCAGGTTACCATAAGGTTGG | -0.0726 |
| GGAACGAGGGCAAAGTTGAAAGCATCTGTCGACG | 1.76 |
| CTCGAAAGGTCGTGCTCCGGTGAGTATACCAAAC | 3.48 |
| TCATATAGGTAAAAGGAGAAAGTCGGTGTGGTAA | 0.929 |
